GPR151 activ – activators of human GPR151, primary screen, cell-based, PathHunter beta-arrestin, luminescence; activation, % at 11.2 µM; PathHunter beta-arrestin GPR151 cells; AID 1508602, 2020; 650,000 tested, 1% active; in the data active = activation above about 4.9%;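 also: 0% = median of compound wells and 100% = cells with positive control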
TEAD-YAP inh – TEAD-YAP interaction inhibition, primary screen, TEAD-YAP interaction inhibitor project, luminescence, HEK-TIYL cells; TEAD-Gal4/YAP UAS-luciferase luminescence; inhibition, % at 9.12 µM; 640,000 tested, 1.4% active; AID 1259422, 2018; in the data active = inhibition above about 32%;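 also: 0% = median of test compound wells and 100% = reference inhibitor wells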
MITF inh – MITF inhibitors, primary screen, biochemical, AlphaScreen, human; Microphthalmia-associated transcription factor (Homo sapiens), O75030; AlphaScreen MITF homodimerization, bead proximity signal; inhibition, % at 2.6 µM; 650,000 tested, 0.91% active; in the data active = inhibition above about 50%;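 also: 0% = vehicle wells with protein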
FBW7 act – FBW7 E3 ligase activators, primary screen, biochemical, AlphaScreen, human | 650,000 tested, 0.13% active | AlphaScreen FBW7–phospho-cyclin E peptide binding, activator screen | AID 1259310, 2017 | normalized activity (activation), % at 26.1 µM; in the data active = normalized activity above about 1.9%;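 also: purified mutant Fbw7 with reduced substrate affinity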
Target sequence (Q969H0 whole entry, looked up): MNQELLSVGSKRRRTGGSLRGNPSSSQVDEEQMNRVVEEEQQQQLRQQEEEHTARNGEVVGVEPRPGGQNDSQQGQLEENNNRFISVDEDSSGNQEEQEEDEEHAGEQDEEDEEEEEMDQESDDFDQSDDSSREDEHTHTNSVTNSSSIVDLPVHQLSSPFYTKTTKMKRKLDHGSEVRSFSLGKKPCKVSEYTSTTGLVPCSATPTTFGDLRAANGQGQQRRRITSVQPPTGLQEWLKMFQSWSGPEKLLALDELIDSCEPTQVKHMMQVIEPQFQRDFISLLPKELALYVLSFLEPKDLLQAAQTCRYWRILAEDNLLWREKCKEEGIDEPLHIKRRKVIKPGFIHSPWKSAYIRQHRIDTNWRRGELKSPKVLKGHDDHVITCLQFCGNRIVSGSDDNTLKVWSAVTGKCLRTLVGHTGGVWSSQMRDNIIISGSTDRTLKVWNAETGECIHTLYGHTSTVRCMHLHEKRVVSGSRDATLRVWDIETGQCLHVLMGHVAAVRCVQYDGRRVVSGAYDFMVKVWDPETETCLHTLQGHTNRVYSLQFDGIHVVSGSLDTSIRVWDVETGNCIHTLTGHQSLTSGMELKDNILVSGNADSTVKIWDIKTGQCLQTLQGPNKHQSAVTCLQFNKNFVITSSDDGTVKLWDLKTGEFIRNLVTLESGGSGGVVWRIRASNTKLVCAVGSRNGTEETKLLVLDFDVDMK
Numbers without * were called inactive. Most compounds without a hit are left out; they make up all but 3.5% or so of the library.

SMILES	GPR151 activ	TEAD-YAP inh	MITF inh	FBW7 act
O=C(NCCN1CCNCC1)c1c(O)c2c([nH]c1=O)CCCC2	2	7	3	0
CC1Cc2ccccc2N1C(=O)CSc1nnc(CSc2ncccn2)n1C (centres undefined)	0	9	-8	0
CC(C)(C)NC(=O)c1cccc(NC(=O)c2cccc(O)c2)c1	-1	34*	14	0
Cc1cccc(NC(=O)C2CCN(c3ccc(-c4cccs4)nn3)CC2)n1	-10	55*	19	0
Cc1csc(NC(=O)C(Cc2c[nH]c3ccccc23)NC(=O)OC(C)(C)C)n1 (centres undefined)	-1	41*	12	0
COc1cc2c(cc1OC)C(C)N(C(=O)c1ccccc1Cl)CC2 (centres undefined)	0	0	-7	0
Cc1nc(N2CCCC2C(=O)N2CCCO2)nc2ccc(F)cc12 (centres undefined)	5	2	-3	0
CC(=O)c1ccc2c(c1)[C@@H]1C=CC[C@@H]1[C@H](c1cc3c(cc1Br)OCO3)N2	-1	53*	-2	0
N#Cc1cnc(N)c(C#N)c1Nc1ccccc1	-1	38*	4	0
O=C(O)CCCCCN1C(=O)/C(=C\c2ccco2)SC1=S	0	37*	43	0
Cn1nccc1Nc1nc(NCCN2CCOCC2)c2ncn(-c3ccsc3)c2n1	-2	50*	0	0
Oc1cccc(C(Nc2nccs2)c2ccc3cccnc3c2O)c1 (centres undefined)	0	73*	69*	-1
CC1=C(C(=O)Nc2cccc(C(F)(F)F)c2)C(c2ccc(N(C)C)cc2)C2=C(CC(C)(C)CC2=O)N1 (centres undefined)	1	12	-4	0
COc1ccc(NC(=O)NC2CCCCC2)c([N+](=O)[O-])c1	-1	2	-4	0
COc1ccc2c(c1)c(=O)oc1cc(OCC(=O)N(C)c3ccccc3)ccc12	0	0	52*	1
CN1CCN(C(=O)c2ccc(-c3nc(NC4CC4)c4ncn(-c5ccccc5)c4n3)cc2)CC1	2	41*	3	0
Cc1cc(C(=O)COC(=O)c2ccc(-c3ccc(O)cc3)cc2)c(C)n1C	0	0	4	0
CSc1ccc(S(=O)(=O)Nc2cccnc2)cc1	0	10	-7	0
CCOC(=O)CCC(=O)Nc1c(C(=O)Nc2cc(OC)ccc2OC)oc2ccccc12	-1	5	-4	0
c1ccc(-c2nc(NCCCn3ccnc3)cc(-c3ccncc3)n2)cc1	-2	-4	44	-1
CC1=NN(c2ccc(Br)cc2)C(=O)/C1=C\c1ccc(-c2c(Br)cc([N+](=O)[O-])cc2Br)o1	-1	-2	14	0
Cc1nc(C)n(-c2ccc(Nc3cc4cc(-c5cn[nH]c5)ccc4cn3)cc2)n1	0	85*	11	0
O=C(Nc1ccc2c(c1)OCCO2)c1ccccc1F	-7	41*	8	0
CCOC(=O)C1CCN(Cc2c(Cl)cccc2Cl)CC1	0	-16	28	0
CCOc1cc(C(=O)N/N=C/c2ccc(O)cc2O)cc(OCC)c1OCC	2	72*	10	-1
SMILES	GPR151 activ	TEAD-YAP inh	MITF inh	FBW7 act
COc1cc(/C=N/NC(=O)Cc2ccccc2)ccc1Oc1ccc([N+](=O)[O-])cn1	0	-4	1	0
CCc1nc2nc(C)cc(N3CCN(c4ccccc4OC)CC3)n2n1	-1	34*	-5	0
COc1ccc(N/N=C(\C#N)C(=N)SCc2ccccc2)cc1	1	33*	3	0
Nc1ccc(/C=C/c2nc3ccccc3o2)cc1	-4	45*	12	0
N#Cc1ccc(Cl)cc1NC(=O)COC(=O)CNC(=O)c1ccccc1	2	4	-1	0
COc1ccc(-c2cnnc(N/N=C/c3ccc(O)c(OC)c3)n2)cc1	2	36*	10	0
Cc1cc(/C=C2/C(=N)N3C(=NC2=O)SN=C3S(C)(=O)=O)c(C)n1-c1ccccc1F	-1	3	15	1
NC(=O)CN1CCN(C2CC(=O)N(c3ccc(F)cc3)C2=O)CC1 (centres undefined)	0	15	8	0
NC(=O)c1ccc(Nc2nccc(-c3cccc(Nc4ccccc4)c3)n2)cc1Cl	0	36*	-2	0
O=C(c1cccc(-n2c(=S)[nH]c3cc(Cl)ccc3c2=O)c1)N1CCCC1	-1	-8	40	0
COc1cccc2c(=O)n(CC(=O)NCc3ccc4c(c3)OCO4)ccc12	-1	-7	-5	0
Cc1ccnc(NC(c2ccc(F)cc2)c2ccc3cccnc3c2O)c1 (centres undefined)	-1	73*	17	-2

From PubChem
